About 7,900 targets were measured; listed, in parts, are those with a hit and a random draw of the rest. About 0.6% of all pairs of compound and target were hits. A number with no mark means an inactive call.
Experiments:
Assay in all cases: log2 fold change, soluble protein after heating vs DMSO (PISA); higher = thermal stabilisation; K562 cells, 10 uM, 30 min; active = over 0.2 and 3.5 SD of the protein, either way, in both replicates (recomputed)
[1] = compound: CC1=C(C=C(C=C1)NC(=O)C2=CC(=CC=C2)C(C)(C)C#N)NC3=CC4=C(C=C3)N=CN(C4=O)C
Outline: (§1)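 Quantification of soluble protein used TMTpro 16plex LC-MS/MS, with channel sums equalised. Samples were the supernatant after 21,000xg for 90 min of pooled aliquots from K562 cells (2×10^6 cells/mL) treated with 10 μM compound for 30 min, heated for 3 min over 48°C-58°C, and extracted in PBS with 0.5% NP-40 at 4°C. Values, from duplicates, describe thermal stability against control samples on a log2 fold-change scale.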

[2] = compound: CC1=C(C=C(C=C1)NC(=O)C2=CC(=CC=C2)N(C)C)NC(=O)C3=CC=C(C=C3)O
Outline: as §1

[3] = compound: CC1=CC=C(C=C1)SC2=C3C=C(SC3=CN=C2)C(=O)N
Outline: as §1

[4] = compound: CC1=NC(=CC=C1)C2=C(N=C(N2)C(C)(C)C)C3=CC4=NC=CN=C4C=C3
Outline: as §1

Nexturastat A = compound: CCCCN(Cc1ccc(C(=O)NO)cc1)C(=O)Nc1ccccc1 [Nexturastat A]
Outline: as §1

vemurafenib = compound: CCCS(=O)(=O)Nc1ccc(F)c(C(=O)c2c[nH]c3ncc(-c4ccc(Cl)cc4)cc23)c1F [vemurafenib]
Outline: as §1

[5] = compound: CCCS(=O)(=O)Nc1ccc(F)c(C(=O)c2c[nH]c3ncc(Cl)cc23)c1F
Outline: as §1

[6] = compound: CCCc1cc(C)[nH]c(=O)c1CNC(=O)c1cc(-c2ccnc(N3CCN(C)CC3)c2)cc2c1cnn2C(C)C
Outline: as §1

givinostat = compound: CCN(CC)Cc1ccc2cc(COC(=O)Nc3ccc(C(=O)NO)cc3)ccc2c1 [givinostat]
Outline: as §1

barasertib = compound: CCN(CCCOc1ccc2c(Nc3cc(CC(=O)Nc4cccc(F)c4)[nH]n3)ncnc2c1)CCOP(=O)(O)O [barasertib]
Outline: as §1

[7] = compound: CC[C@@H]1C(=O)N(C)c2cnc(Nc3ccc(C(=O)NC4CCN(C)CC4)cc3OC)nc2N1C1CCCC1
Outline: as §1

volasertib = compound: CC[C@@H]1C(=O)N(C)c2cnc(Nc3ccc(C(=O)N[C@H]4CC[C@H](N5CCN(CC6CC6)CC5)CC4)cc3OC)nc2N1C(C)C [volasertib]
Outline: as §1

[8] = compound: CC[C@H](C)N1C=C(C2=C(C=C(C=C21)C3=CN=C(C=C3)N4CCNCC4)C(=O)NCC5=C(C=C(NC5=O)C)C)C
Outline: as §1

epoxomicin = compound: CC[C@H](C)[C@@H](C(=O)N[C@@H]([C@@H](C)O)C(=O)N[C@@H](CC(C)C)C(=O)[C@]1(CO1)C)NC(=O)[C@H]([C@@H](C)CC)N(C)C(=O)C [epoxomicin]
Outline: as §1

[9] = compound: CCn1c(C(=O)N(C2CC2)C2CC2)cc2c3c(ncn3C)c(Nc3cc(C)n(C)n3)nc21
Outline: as §1

[10] = compound: CCn1cc(-c2ccnc3[nH]c(-c4cccc(CN(C)C)c4)cc23)c(-c2ccc(NC(=O)N(C)C)cc2)n1
Outline: as §1

[11] = compound: CN(C)CC(=O)Nc1ccc2[nH]c(=O)c3ccccc3c2c1
Outline: as §1

rosiglitazone = compound: CN(CCOC1=CC=C(C=C1)C[C@H]2C(=O)NC(=O)S2)C3=CC=CC=N3 (racemic) [rosiglitazone]
Outline: as §1

[12] = compound: CN1C2=C(C3=C1C(=O)N(N=C3)CC4=CC(=CC=C4)N)SC(=C2)S(=O)C
Outline: as §1

[13] = compound: CN1CCC(CNc2ccc3ncc(-c4cccc(OC(F)(F)F)c4)n3n2)CC1
Outline: as §1

Sequence of UniProt O95628 (O95628 whole entry, looked up): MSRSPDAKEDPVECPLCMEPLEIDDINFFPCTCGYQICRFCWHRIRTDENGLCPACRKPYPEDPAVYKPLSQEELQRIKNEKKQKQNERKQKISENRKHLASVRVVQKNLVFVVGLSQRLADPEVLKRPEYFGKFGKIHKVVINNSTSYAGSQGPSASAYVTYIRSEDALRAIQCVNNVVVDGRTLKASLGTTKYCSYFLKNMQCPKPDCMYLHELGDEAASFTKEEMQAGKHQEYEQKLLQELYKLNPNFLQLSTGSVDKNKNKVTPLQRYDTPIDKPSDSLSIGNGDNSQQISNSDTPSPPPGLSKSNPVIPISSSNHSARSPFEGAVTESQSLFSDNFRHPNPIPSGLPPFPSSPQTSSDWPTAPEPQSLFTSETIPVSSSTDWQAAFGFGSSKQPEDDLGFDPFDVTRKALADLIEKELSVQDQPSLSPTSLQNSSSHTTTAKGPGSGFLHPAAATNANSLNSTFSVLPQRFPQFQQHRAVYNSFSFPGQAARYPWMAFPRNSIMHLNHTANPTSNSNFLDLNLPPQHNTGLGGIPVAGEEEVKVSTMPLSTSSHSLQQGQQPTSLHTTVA
Sequence of UniProt P60033 (P60033 whole entry, looked up): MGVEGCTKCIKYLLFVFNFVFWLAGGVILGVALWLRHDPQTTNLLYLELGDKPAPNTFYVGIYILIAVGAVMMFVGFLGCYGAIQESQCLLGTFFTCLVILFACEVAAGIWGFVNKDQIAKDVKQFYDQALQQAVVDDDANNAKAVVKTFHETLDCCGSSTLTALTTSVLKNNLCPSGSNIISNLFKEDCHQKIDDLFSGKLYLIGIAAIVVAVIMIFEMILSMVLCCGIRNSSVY
Sequence of UniProt Q9H9S4 (Q9H9S4 whole entry, looked up): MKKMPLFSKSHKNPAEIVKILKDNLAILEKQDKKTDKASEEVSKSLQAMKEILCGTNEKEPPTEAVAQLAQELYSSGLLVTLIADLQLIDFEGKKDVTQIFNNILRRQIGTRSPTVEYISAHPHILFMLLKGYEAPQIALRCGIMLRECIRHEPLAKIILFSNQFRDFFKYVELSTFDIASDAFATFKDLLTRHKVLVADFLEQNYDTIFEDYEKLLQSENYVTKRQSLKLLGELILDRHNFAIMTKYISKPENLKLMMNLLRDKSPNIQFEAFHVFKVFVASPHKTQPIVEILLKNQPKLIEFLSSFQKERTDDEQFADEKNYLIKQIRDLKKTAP
Sequence of UniProt Q5T6V5 (Q5T6V5 whole entry, looked up): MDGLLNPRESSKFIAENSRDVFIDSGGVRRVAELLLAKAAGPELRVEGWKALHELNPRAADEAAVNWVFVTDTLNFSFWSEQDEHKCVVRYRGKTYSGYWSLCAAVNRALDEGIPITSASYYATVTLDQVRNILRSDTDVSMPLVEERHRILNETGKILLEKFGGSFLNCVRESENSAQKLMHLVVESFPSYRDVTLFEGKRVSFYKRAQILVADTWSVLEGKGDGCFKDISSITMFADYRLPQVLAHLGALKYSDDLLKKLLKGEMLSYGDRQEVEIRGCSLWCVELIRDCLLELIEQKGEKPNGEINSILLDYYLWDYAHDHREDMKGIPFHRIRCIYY
Sequence of UniProt P42574 (P42574 whole entry, looked up): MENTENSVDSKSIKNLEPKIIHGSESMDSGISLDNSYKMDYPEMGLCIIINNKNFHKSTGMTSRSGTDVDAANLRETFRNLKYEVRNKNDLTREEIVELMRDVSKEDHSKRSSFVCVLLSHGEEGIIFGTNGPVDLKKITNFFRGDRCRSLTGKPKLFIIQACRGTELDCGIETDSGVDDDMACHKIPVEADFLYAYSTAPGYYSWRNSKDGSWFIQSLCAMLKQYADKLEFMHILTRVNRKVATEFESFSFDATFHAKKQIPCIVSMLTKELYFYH
Sequence of UniProt Q00535 (Q00535 whole entry, looked up): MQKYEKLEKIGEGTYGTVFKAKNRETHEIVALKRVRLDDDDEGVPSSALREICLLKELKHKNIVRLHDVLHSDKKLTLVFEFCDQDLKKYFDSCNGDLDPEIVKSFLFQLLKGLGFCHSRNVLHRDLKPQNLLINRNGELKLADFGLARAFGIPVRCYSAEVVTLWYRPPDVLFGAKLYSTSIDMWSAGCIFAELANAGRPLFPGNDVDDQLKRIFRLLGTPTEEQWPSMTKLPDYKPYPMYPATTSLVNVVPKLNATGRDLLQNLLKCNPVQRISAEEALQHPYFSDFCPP
Sequence of UniProt Q14061 (Q14061 whole entry, looked up): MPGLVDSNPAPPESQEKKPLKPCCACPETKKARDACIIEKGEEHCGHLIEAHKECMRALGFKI
Sequence of UniProt Q9BSQ5 (Q9BSQ5 whole entry, looked up): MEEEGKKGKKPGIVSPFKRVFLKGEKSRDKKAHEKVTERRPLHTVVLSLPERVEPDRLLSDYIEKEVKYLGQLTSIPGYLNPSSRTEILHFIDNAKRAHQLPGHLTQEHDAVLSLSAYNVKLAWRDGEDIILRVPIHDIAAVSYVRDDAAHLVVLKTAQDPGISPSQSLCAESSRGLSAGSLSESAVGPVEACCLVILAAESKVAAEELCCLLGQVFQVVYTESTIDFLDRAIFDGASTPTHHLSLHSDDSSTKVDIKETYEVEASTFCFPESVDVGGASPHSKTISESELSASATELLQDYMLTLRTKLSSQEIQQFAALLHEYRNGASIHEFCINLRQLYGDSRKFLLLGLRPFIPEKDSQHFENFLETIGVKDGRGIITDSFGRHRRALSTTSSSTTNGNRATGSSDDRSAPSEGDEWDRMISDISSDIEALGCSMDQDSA
Sequence of UniProt O43529 (O43529 whole entry, looked up): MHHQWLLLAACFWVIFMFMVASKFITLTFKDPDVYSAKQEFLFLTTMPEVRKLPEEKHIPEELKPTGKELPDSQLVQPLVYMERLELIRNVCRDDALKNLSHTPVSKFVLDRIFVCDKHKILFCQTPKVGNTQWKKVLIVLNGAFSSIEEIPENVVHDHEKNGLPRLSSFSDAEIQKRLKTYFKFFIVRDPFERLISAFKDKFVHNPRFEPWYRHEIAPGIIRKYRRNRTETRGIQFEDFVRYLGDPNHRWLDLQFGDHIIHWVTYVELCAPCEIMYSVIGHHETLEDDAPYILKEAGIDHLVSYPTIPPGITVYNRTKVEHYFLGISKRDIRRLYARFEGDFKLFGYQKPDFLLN
Sequence of UniProt Q5BKX5 (Q5BKX5 whole entry, looked up): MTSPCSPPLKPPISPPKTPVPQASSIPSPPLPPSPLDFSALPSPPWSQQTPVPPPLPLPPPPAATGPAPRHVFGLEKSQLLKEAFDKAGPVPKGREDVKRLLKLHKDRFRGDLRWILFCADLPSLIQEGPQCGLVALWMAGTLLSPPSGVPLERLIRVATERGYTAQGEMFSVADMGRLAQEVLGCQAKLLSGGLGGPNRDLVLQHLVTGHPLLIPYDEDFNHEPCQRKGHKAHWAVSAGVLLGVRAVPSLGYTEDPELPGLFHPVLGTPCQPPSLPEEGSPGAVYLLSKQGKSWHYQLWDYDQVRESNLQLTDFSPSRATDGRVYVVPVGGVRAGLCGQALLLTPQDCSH
Sequence of UniProt Q7Z4R8 (Q7Z4R8 whole entry, looked up): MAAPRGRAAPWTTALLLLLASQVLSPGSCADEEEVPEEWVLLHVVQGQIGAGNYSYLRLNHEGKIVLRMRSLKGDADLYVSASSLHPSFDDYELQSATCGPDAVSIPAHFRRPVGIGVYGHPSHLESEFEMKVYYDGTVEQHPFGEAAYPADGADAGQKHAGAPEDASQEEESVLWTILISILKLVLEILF
Sequence of UniProt Q96KA5 (Q96KA5 whole entry, looked up): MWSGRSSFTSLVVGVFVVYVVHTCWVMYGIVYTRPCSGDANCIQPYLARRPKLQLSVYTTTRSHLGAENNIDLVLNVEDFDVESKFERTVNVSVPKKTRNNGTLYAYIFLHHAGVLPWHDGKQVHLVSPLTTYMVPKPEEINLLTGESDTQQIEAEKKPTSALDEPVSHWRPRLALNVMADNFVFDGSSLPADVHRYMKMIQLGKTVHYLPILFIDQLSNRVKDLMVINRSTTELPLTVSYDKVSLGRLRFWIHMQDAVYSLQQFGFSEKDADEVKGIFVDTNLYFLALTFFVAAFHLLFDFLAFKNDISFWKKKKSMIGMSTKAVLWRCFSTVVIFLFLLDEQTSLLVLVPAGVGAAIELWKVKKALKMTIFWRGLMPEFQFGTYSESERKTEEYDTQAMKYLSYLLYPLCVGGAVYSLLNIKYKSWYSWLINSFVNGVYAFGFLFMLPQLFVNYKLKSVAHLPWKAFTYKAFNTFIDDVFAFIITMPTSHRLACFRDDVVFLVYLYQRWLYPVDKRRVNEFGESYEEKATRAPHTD
Sequence of UniProt Q92828 (Q92828 whole entry, looked up): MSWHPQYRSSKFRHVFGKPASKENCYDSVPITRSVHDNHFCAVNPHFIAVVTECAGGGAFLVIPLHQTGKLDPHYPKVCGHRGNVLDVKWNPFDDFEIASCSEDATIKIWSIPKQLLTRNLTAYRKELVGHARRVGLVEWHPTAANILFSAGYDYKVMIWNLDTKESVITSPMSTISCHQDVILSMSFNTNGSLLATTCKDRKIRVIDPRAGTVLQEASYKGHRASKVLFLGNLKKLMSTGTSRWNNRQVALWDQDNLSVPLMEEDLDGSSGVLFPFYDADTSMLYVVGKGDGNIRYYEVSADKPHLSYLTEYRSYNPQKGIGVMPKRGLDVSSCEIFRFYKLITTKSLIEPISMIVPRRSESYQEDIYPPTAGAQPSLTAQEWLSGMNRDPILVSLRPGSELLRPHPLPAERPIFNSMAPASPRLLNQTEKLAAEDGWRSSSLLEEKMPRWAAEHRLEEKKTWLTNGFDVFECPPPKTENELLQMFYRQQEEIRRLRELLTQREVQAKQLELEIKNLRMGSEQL
Sequence of UniProt Q8WUX2 (Q8WUX2 whole entry, looked up): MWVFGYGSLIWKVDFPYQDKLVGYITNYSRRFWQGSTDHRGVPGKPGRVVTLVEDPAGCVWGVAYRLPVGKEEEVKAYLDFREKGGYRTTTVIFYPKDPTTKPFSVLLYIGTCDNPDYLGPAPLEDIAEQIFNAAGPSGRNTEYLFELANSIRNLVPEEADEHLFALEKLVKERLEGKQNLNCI
Sequence of UniProt Q9P0B6 (Q9P0B6 whole entry, looked up): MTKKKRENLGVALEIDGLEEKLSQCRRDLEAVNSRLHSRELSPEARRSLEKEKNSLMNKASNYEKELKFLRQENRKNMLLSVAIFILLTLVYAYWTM

Target	log2 fold change [1]	log2 fold change [2]	log2 fold change [3]	log2 fold change [4]	log2 fold change (Nexturastat A)	log2 fold change (vemurafenib)	log2 fold change [5]	log2 fold change [6]	log2 fold change (givinostat)	log2 fold change (barasertib)	log2 fold change [7]	log2 fold change (volasertib)	log2 fold change [8]	log2 fold change (epoxomicin)	log2 fold change [9]	log2 fold change [10]	log2 fold change [11]	log2 fold change (rosiglitazone)	log2 fold change [12]	log2 fold change [13]
CHD4 isoform 2 (UniProt Q14839)	0.011	-0.028	0.062	-0.014	0.087	0.068	0.116	0.101	0.154	0.121	-0.124	-0.382	0.158	0.069	-0.051	0.098	0.048	0.058	0.1	-0.073
CD81 (UniProt P60033)	0.039	0.112	0.069	0.054	-0.027	0.156	-0.08	-0.06	0.016	-0.008	0.393 (active)	0.193	-0.06	0.013	0.058	-0.226	0.098	0.013	-0.139	0.145
CHAC2 (UniProt Q8WUX2)	-0.001	0.025	0.037	0.015	-0.026	0.04	0.031	-0.08	0.007	0.079	-0.343 (active)	-0.227	0.035	-0.025	0.039	-0.03	0.002	0.028	-0.04	0.041
CLPTM1L (UniProt Q96KA5)	-0.014	0.01	0.03	0.022	-0.032	0.045	0.016	-0.015	0.009	0.021	-0.067	-0.185	0.005	0.013	0.009	-0.051	0.023	0.054	-0.023	-0.188
C9orf64 (UniProt Q5T6V5)	0.014	-0.014	0.029	0.001	0.029	-0.032	0.079	-0.036	0.064	0.08	-0.066	-0.309	0.103	-0.004	-0.094	-0.149	0.075	0.119	-0.007	-0.396 (active)
CASP3 (UniProt P42574)	-0.049	0.086	0.009	0.065	-0.025	-0.009	0.022	0.113	-0.029	-0.005	0.012	0.014	-0.033	0.273 (active)	0	0.018	-0.021	0.014	-0.097	0.019
CNOT4 isoform 6 (UniProt O95628)	-0.056	-0.012	0.005	0.023	-0.122	-0.014	-0.007	-0.069	-0.064	0.007	-0.008	-0.109	0.031	0.006	0.007	-0.056	0.003	0.036	0.028	-0.095
CORO2A (UniProt Q92828)	0.014	0.157	0.01			0.063	0.054	0.026	0.002	0.065	0.164	-0.075	0.01		-0.016	0	-0.038	0.011	-0.022	-0.096
CIR1 (UniProt Q86X95)	-0.04	-0.38	0.047	-0.018	0.199	-0.156	-0.129	0.047	-0.015	-0.105	0	0.049		-0.212	-0.015	0.055	0.142	-0.169	0.234	-0.458
COX17 (UniProt Q14061)	-0.015	-0.358		0.024	0	0.029		0.025	0.029				0.044	0.504	-0.097	-0.154	-0.051		-0.146	0.055
CCM2 isoform 2 (UniProt Q9BSQ5)	-0.072	-0.068	-0.124	-0.002	0.102	0.008	0.009	0.052	-0.003	-0.061	-0.207	-0.412 (active)		0.102	-0.047	-0.017	-0.01	0.032	-0.012	-0.233
CCDC167 (UniProt Q9P0B6)	0.064	-0.039	-0.007	-0.042	0.022		-0.034	0.022	0.048	-0.003	0.069	-0.12	-0.029	0.019	-0.011	0.13		-0.084	-0.095	0.033
C19orf54 (UniProt Q5BKX5)	0.096	-0.053	0.127	-0.104	-0.025	-0.118	0.077		0.044		0.054	-0.06		0.094	-0.152	0.056	0.036		-0.177	-0.141
CCNC (UniProt P24863)	0.207	-0.072		0.031	0.008	0.105		-0.086	0.011	-0.024				0.035	0.031	-0.178	-0.011	-0.022	0.032	0.4 (active)
CHST10 (UniProt O43529)	0.067	-0.096	-0.092	-0.052	0.05		-0.015	-0.097	0.069	-0.025		-0.146	0.002	-0.019	-0.043	-0.021		0.081		-0.108
C6orf120 (UniProt Q7Z4R8)	-0.054	0.045	0.018	-0.094		-0.035	0.069		-0.011	0.017	0.066	-0.101	0.019		0.095		-0.155	0.06	-0.245	
CDK5 (UniProt Q00535)	-0.053	-0.009	0.001	-0.008	-0.002	0.031	0.058	0.078	0.003		-0.087	-0.259 (active)	0.095	0	0.004	-0.039	0.002	0.041	-0.014	0.025
CAB39L (UniProt Q9H9S4)	-0.142	-0.008	0.004	-0.043	0.003	-0.013	-0.001		-0.025	0.043	-0.134	-0.054		0.018	0.008	0.161	-0.169	0.107	-0.047	0.072
